These results are taken from the supplement of paper PMC9262897, “Low-cost anti-mycobacterial drug discovery using engineered E. coli” (Nature Communications, 2022).

Holding throughout (assay): growth (OD600 after 10 h); higher = more growth (less inhibition)
The subject of experiment [1] is E. coli TESEC Alr+ wild-type control. Conditions: compound 0.1 mM; raw OD600 reference: median of DMSO wells 0.241, cell-free background 0.041. As for the experimental part:
(§1)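 TESEC Mtb Alr E. coli, or the Alr+ wild-type control, in 384-well plates with Prestwick library compounds at 0.1 mM and 1% DMSO, across arabinose induction levels of 1E3 to 1E7 nM. Growth is read as OD600 after 10 h at 37 °C in triplicate biological replicates.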

In experiment [2] the test system is E. coli TESEC Mtb Alr. Conditions: compound 0.1 mM. As for the experimental part: as §1
A further experiment deals with E. coli TESEC Mtb Asd. Conditions: compound 0.1 mM. As for the experimental part: (§2)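 TESEC E. coli strains in which the native enzyme is deleted and replaced by arabinose-inducible Mtb Asd, DapB, CysH or TrpD, each grown in its selective medium. Strains were screened against the Prestwick library at 0.1 mM and 1% DMSO in 384-well format at low and high arabinose induction. Growth is read as OD600 after 10 h in triplicate.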

A further experiment concerns E. coli TESEC Mtb DapB. Conditions: compound 0.1 mM. As for the experimental part:
as §2

The test system of experiment [3] is E. coli TESEC Alr+ wild-type control. Conditions: compound 0.1 mM; raw OD600 reference: median of DMSO wells 0.49, cell-free background 0.052. On the procedure:
(§3)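 TESEC Mtb Alr E. coli (ΔaraC ΔtolC ΔentC Δalr ΔdadX, arabinose-inducible Mtb Alr) or the Alr+ wild-type control strain, grown in defined M9-fructose medium without D-alanine in 96-well plates with Prestwick library compounds at 0.1 mM and 1% DMSO. Low Alr induction is 0.1 µM arabinose and high induction is 10 mM arabinose.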

The test system of experiment [4] is E. coli TESEC Mtb Alr. Conditions: compound 0.1 mM. On the procedure: as §3
This is another data set of the same source.

Setting [5] is: arabinose 1000 nM, raw OD600 reference: median of DMSO wells 0.294, cell-free background 0.041.
[6] abbreviates: arabinose 10000 nM, raw OD600 reference: median of DMSO wells 0.264, cell-free background 0.041.
Where [7] appears, read: arabinose 100000 nM, raw OD600 reference: median of DMSO wells 0.201, cell-free background 0.041.
Setting [8] is: arabinose 1000000 nM, raw OD600 reference: median of DMSO wells 0.193, cell-free background 0.041.
Where [9] appears, read: arabinose 10000000 nM, raw OD600 reference: median of DMSO wells 0.146, cell-free background 0.041.
Where [10] appears, read: arabinose induction (level): High, raw OD600 reference: median of DMSO wells 0.331, cell-free background 0.041.
The mark [11] stands for this setting: arabinose induction (level): Low, raw OD600 reference: median of DMSO wells 0.417, cell-free background 0.041.
The mark [12] stands for this setting: arabinose induction (level): High, raw OD600 reference: median of DMSO wells […], cell-free background 0.041.
[13] abbreviates: arabinose induction (level): Low, raw OD600 reference: median of DMSO wells 0.227, cell-free background 0.041.
Setting [14] is: arabinose 100 nM, raw OD600 reference: median of DMSO wells 0.413, cell-free background 0.052.
Setting [15] is: arabinose 10000000 nM, raw OD600 reference: median of DMSO wells […], cell-free background 0.052.

± gives the standard deviation of the averaged measurements.

On to `NC[C@H]1CC[C@H](C(=O)O)CC1` [Tranexamic acid], for which the growth was determined as 0.254 ± 0.0017 in experiment [1]; 0.293 ± 0.0074 in the experiment with E. coli TESEC Mtb Alr [2] (setting [5]); 0.282 ± 0.0046 in the experiment with E. coli TESEC Mtb Alr [2] (setting [6]); 0.215 ± 0.031 with E. coli TESEC Mtb Alr [2] (setting [7]); 0.186 ± 0.002 with E. coli TESEC Mtb Alr [2] (setting [8]); 0.141 ± 0.0029 with E. coli TESEC Mtb Alr [2] (setting [9]). The growth with E. coli TESEC Mtb Asd (setting [10]) was 0.381 ± 0.056; in the experiment with E. coli TESEC Mtb Asd (setting [11]), 0.446 ± 0.026; in the experiment with E. coli TESEC Mtb DapB (setting [12]), 0.188 ± 0.011; with E. coli TESEC Mtb DapB (setting [13]) it was 0.214 ± 0.018; in experiment [3], 0.456 ± 0.04; in the experiment with E. coli TESEC Mtb Alr [4] (setting [14]), 0.411 ± 0.0076. Moreover, in the experiment on E. coli TESEC Mtb Alr [4] (setting [15]), the growth is 0.349 ± 0.0049.
In the case of `Clc1ccc(C(Cn2ccnc2)OCc2csc3c(Cl)cccc23)c(Cl)c1` (configuration not stated) [Sertaconazole nitrate], the growth in experiment [1] came to 0.0563 ± 0.0014; with E. coli TESEC Mtb Alr [2] (setting [5]), 0.0558 ± 0.0094; with E. coli TESEC Mtb Alr [2] (setting [6]) it was 0.07 ± 0.0042; in the experiment with E. coli TESEC Mtb Alr [2] (setting [7]), 0.057 ± 0.0028; in the experiment with E. coli TESEC Mtb Alr [2] (setting [8]), 0.06457 ± 0.00042; in the experiment on E. coli TESEC Mtb Alr [2] (setting [9]), 0.0588 ± 0.0084. Besides, the growth in the experiment on E. coli TESEC Mtb Asd (setting [10]) was 0.0594 ± 0.0039; in the experiment with E. coli TESEC Mtb Asd (setting [11]) it was 0.0635 ± 0.0047; in the experiment on E. coli TESEC Mtb DapB (setting [12]), 0.0687 ± 0.0033; in the experiment on E. coli TESEC Mtb DapB (setting [13]), 0.0671 ± 0.0089; in experiment [3], 0.129 ± 0.036; in the experiment with E. coli TESEC Mtb Alr [4] (setting [14]), 0.12 ± 0.024. For the same compound, in the experiment with E. coli TESEC Mtb Alr [4] (setting [15]), the growth turned out to be 0.123 ± 0.0052.
`CCOC1O[C@H]([C@@H](COCc2ccccc2)OCc2ccccc2)[C@H](OCc2ccccc2)[C@H]1O` (some centres not stated) [Tribenoside]: the growth worked out at 0.23 ± 0.005 in experiment [1]; 0.29 ± 0.008 with E. coli TESEC Mtb Alr [2] (setting [5]); 0.255 ± 0.015 in the experiment with E. coli TESEC Mtb Alr [2] (setting [6]); 0.148 ± 0.0075 with E. coli TESEC Mtb Alr [2] (setting [7]); 0.0915 ± 0.0035 in the experiment with E. coli TESEC Mtb Alr [2] (setting [8]); 0.154 ± 0.0022 with E. coli TESEC Mtb Alr [2] (setting [9]). Moreover, the growth was determined as 0.214 ± 0.023 in the experiment on E. coli TESEC Mtb Asd (setting [10]); 0.199 ± 0.015 in the experiment on E. coli TESEC Mtb Asd (setting [11]); 0.155 ± 0.0039 in the experiment on E. coli TESEC Mtb DapB (setting [12]); 0.155 ± 0.016 in the experiment on E. coli TESEC Mtb DapB (setting [13]); 0.374 ± 0.015 in experiment [3]; 0.378 ± 0.0058 in the experiment with E. coli TESEC Mtb Alr [4] (setting [14]). In the experiment with E. coli TESEC Mtb Alr [4] (setting [15]), this compound showed a growth of 0.0944 ± 0.017.
Turning to `Cc1cc(C2CCCCC2)n(O)c(=O)c1` [Ciclopirox ethanolamine], the growth in experiment [1] was 0.04347 ± 0.00021; in the experiment on E. coli TESEC Mtb Alr [2] (setting [5]), 0.04303 ± 5.8e-05; in the experiment with E. coli TESEC Mtb Alr [2] (setting [6]), 0.03957 ± 0.00035; in the experiment on E. coli TESEC Mtb Alr [2] (setting [7]), 0.0447 ± 0.00064; with E. coli TESEC Mtb Alr [2] (setting [8]), 0.03987 ± 0.00012; in the experiment with E. coli TESEC Mtb Alr [2] (setting [9]), 0.0504 ± 0.00059. Also, the growth with E. coli TESEC Mtb Asd (setting [10]) worked out at 0.0544 ± 0.0014; with E. coli TESEC Mtb Asd (setting [11]), 0.0525 ± 0.0041; in the experiment on E. coli TESEC Mtb DapB (setting [12]), 0.0626 ± 0.011; in the experiment on E. coli TESEC Mtb DapB (setting [13]) it was 0.05427 ± 0.00029; in experiment [3], 0.0666 ± 0.0021; in the experiment with E. coli TESEC Mtb Alr [4] (setting [14]), 0.0481 ± 0.00095. In the experiment on E. coli TESEC Mtb Alr [4] (setting [15]), this compound returned a growth of 0.0634 ± 0.0046.
